In publication PMC12820563, “FoxP3 forms a head-to-head dimer in vivo and stabilizes its multimerization on adjacent microsatellites” one finds binding signal data, which are given here for 32 sequences.

In all, about 16,000 sequences were measured (“rpm ratio (pull-down/input)”: median about 0.5, highest 2% from about 5.5 on). Only a selection was taken, and the highest values are over-represented in it overall.

This test deals with T1, MBP-FoxP3dN (Mus musculus, UniProt Q99JB6 188-423).
T1 sequence: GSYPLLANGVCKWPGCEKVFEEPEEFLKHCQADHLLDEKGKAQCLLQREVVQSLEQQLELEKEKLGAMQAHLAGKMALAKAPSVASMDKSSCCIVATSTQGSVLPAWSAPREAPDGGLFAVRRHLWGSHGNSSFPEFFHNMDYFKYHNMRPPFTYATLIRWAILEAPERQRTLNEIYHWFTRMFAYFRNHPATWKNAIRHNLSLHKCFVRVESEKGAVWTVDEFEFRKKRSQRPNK
Nature of the test: PD-seq (MBP pull-down with sequencing); 20 mM Tris-HCl pH 7.5, 100 mM NaCl, 1.5 mM MgCl2, 0.4 uM protein, 0.1 uM dsDNA library, 30 min, room temperature, amylose pull-down; high values mean tight binding. The following applies: protein: recombinant; tags: His6-MBP; chain copies: 2; dsDNA, one strand shown. Put shortly: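 Amylose resin was used to capture complexes formed during 30 min at room temperature in Tris pH 7.5 buffer with NaCl and MgCl2 between 0.4 µM His6-MBP-tagged mouse FoxP3 or FoxP1 fragment lacking the N-terminus, expressed in E. coli, and 0.1 µM Klenow-filled double-stranded degenerate DNA library. After three washes, the DNA was released with proteinase K, barcoded by PCR and sequenced on Illumina. Binding is pooled-replicate reads-per-million enrichment, pull-down over input.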
As to “GATGATTGTTCTCCCAGCTGATGAATTGTGTCGTTCGAGTAAACAAATTTTCCTAATCTTTCTGTTCAAGCGCCATCTAC”, the binding signal is 2.73 RPM ratio (pull-down/input).
The figure for “GATGATTGTTCTCCCAGCTGATGAATTTTTTTTCTCGAGTAAACAAATTTTCCTAATCTTTCTGTTCAAGCGCCATCTAC” is 0.267 RPM ratio (pull-down/input).
The same measure for “GATGATTGTTCTCCCAGCTGATGAATTTGTGTAGTCGAGTAAACAAATTTTCCTAATCTTTCTGTTCAAGCGCCATCTAC”: 6.14 RPM ratio (pull-down/input); for “GATGATTGTTCTCCCAGCTGATGAATTTAAAGACTCGAGTAAACAAATTTTCCTAATCTTTCTGTTCAAGCGCCATCTAC”: 0.245 RPM ratio (pull-down/input); for “GATGATTGTTCTCCCAGCTGATGAATTTGCTTGTTCGAGTAAACAAATTTTCCTAATCTTTCTGTTCAAGCGCCATCTAC”: 6.99 RPM ratio (pull-down/input).
With “GATGATTGTTCTCCCAGCTGATGAATTATGCAGCTCGAGTAAACAAATTTTCCTAATCTTTCTGTTCAAGCGCCATCTAC”, the binding signal was 3.11 RPM ratio (pull-down/input).
Consider “GATGATTGTTCTCCCAGCTGATGAATTAAGCATCTCGAGTAAACAAATTTTCCTAATCTTTCTGTTCAAGCGCCATCTAC”, for which the binding signal was 6.6 RPM ratio (pull-down/input).
Turning to “GATGATTGTTCTCCCAGCTGATGAATTAATTTATTCGAGTAAACAAATTTTCCTAATCTTTCTGTTCAAGCGCCATCTAC”, the binding signal is 2.61 RPM ratio (pull-down/input).
For “GATGATTGTTCTCCCAGCTGATGAATTGACGCATTCGAGTAAACAAATTTTCCTAATCTTTCTGTTCAAGCGCCATCTAC”, the binding signal is 5.74 RPM ratio (pull-down/input).
With “GATGATTGTTCTCCCAGCTGATGAATTTGATTGCTCGAGTAAACAAATTTTCCTAATCTTTCTGTTCAAGCGCCATCTAC”, the binding signal is 5.45 RPM ratio (pull-down/input).
The figure for “GATGATTGTTCTCCCAGCTGATGAATTTTGCTGTTCGAGTAAACAAATTTTCCTAATCTTTCTGTTCAAGCGCCATCTAC” is 5.2 RPM ratio (pull-down/input).
The same measure for “GATGATTGTTCTCCCAGCTGATGAATTCTAAGTGTCGAGTAAACAAATTTTCCTAATCTTTCTGTTCAAGCGCCATCTAC”: 0.48 RPM ratio (pull-down/input); for “GATGATTGTTCTCCCAGCTGATGAATTCTTTGTTTCGAGTAAACAAATTTTCCTAATCTTTCTGTTCAAGCGCCATCTAC”: 0.575 RPM ratio (pull-down/input).
For “GATGATTGTTCTCCCAGCTGATGAATTTCATTGGTCGAGTAAACAAATTTTCCTAATCTTTCTGTTCAAGCGCCATCTAC”, the binding signal is 1.11 RPM ratio (pull-down/input).
Regarding “GATGATTGTTCTCCCAGCTGATGAATTGTTTTATTCGAGTAAACAAATTTTCCTAATCTTTCTGTTCAAGCGCCATCTAC”, the binding signal is 1.66 RPM ratio (pull-down/input).
For the sequence “GATGATTGTTCTCCCAGCTGATGAATTCTTGTCATCGAGTAAACAAATTTTCCTAATCTTTCTGTTCAAGCGCCATCTAC”, the binding signal is 0.625 RPM ratio (pull-down/input).
Turning to “GATGATTGTTCTCCCAGCTGATGAATTCAATTGCTCGAGTAAACAAATTTTCCTAATCTTTCTGTTCAAGCGCCATCTAC”, the binding signal was 2.31 RPM ratio (pull-down/input).
For “GATGATTGTTCTCCCAGCTGATGAATTGCGGGGGTCGAGTAAACAAATTTTCCTAATCTTTCTGTTCAAGCGCCATCTAC”, the binding signal is 0.984 RPM ratio (pull-down/input).
The same measure for “GATGATTGTTCTCCCAGCTGATGAATTTTTGCCTTCGAGTAAACAAATTTTCCTAATCTTTCTGTTCAAGCGCCATCTAC”: 2.86 RPM ratio (pull-down/input); for “GATGATTGTTCTCCCAGCTGATGAATTCCCTGCATCGAGTAAACAAATTTTCCTAATCTTTCTGTTCAAGCGCCATCTAC”: 0.746 RPM ratio (pull-down/input).
The same measure for “GATGATTGTTCTCCCAGCTGATGAATTCTGTATTTCGAGTAAACAAATTTTCCTAATCTTTCTGTTCAAGCGCCATCTAC”: 4.09 RPM ratio (pull-down/input).
The figure for “GATGATTGTTCTCCCAGCTGATGAATTGTTTGTGTCGAGTAAACAAATTTTCCTAATCTTTCTGTTCAAGCGCCATCTAC” is 8.22 RPM ratio (pull-down/input); for “GATGATTGTTCTCCCAGCTGATGAATTAGTAGGGTCGAGTAAACAAATTTTCCTAATCTTTCTGTTCAAGCGCCATCTAC” it is 1.4 RPM ratio (pull-down/input); for “GATGATTGTTCTCCCAGCTGATGAATTAAGCCTCTCGAGTAAACAAATTTTCCTAATCTTTCTGTTCAAGCGCCATCTAC” it is 5.69 RPM ratio (pull-down/input).
Consider “GATGATTGTTCTCCCAGCTGATGAATTGGTTGTGTCGAGTAAACAAATTTTCCTAATCTTTCTGTTCAAGCGCCATCTAC”, for which the binding signal was 5.42 RPM ratio (pull-down/input).
The figure for “GATGATTGTTCTCCCAGCTGATGAATTCTATAGCTCGAGTAAACAAATTTTCCTAATCTTTCTGTTCAAGCGCCATCTAC” is 0.43 RPM ratio (pull-down/input); for “GATGATTGTTCTCCCAGCTGATGAATTCTGCAATTCGAGTAAACAAATTTTCCTAATCTTTCTGTTCAAGCGCCATCTAC” it is 4.83 RPM ratio (pull-down/input).
Consider “GATGATTGTTCTCCCAGCTGATGAATTTTTGTAGTCGAGTAAACAAATTTTCCTAATCTTTCTGTTCAAGCGCCATCTAC”, for which the binding signal is 0.53 RPM ratio (pull-down/input).
The figure for “GATGATTGTTCTCCCAGCTGATGAATTCAGGCGATCGAGTAAACAAATTTTCCTAATCTTTCTGTTCAAGCGCCATCTAC” is 0.508 RPM ratio (pull-down/input); for “GATGATTGTTCTCCCAGCTGATGAATTGTGATGATCGAGTAAACAAATTTTCCTAATCTTTCTGTTCAAGCGCCATCTAC” it is 2.48 RPM ratio (pull-down/input); for “GATGATTGTTCTCCCAGCTGATGAATTTGATTATTCGAGTAAACAAATTTTCCTAATCTTTCTGTTCAAGCGCCATCTAC” it is 4.96 RPM ratio (pull-down/input).
The same measure for “GATGATTGTTCTCCCAGCTGATGAATTTGGCCATTCGAGTAAACAAATTTTCCTAATCTTTCTGTTCAAGCGCCATCTAC”: 4.06 RPM ratio (pull-down/input).
